HCMV inh = human cytomegalovirus inhibition. HFF cells, HCMV-luciferase reporter, 72 h; active compounds read low. activity change, negative = inhibition, % at 57.5 µM. 410,000 compounds, 4.5% hits; in the data active = activity change below about -60%; inconclusive = no clear call, values can overlap the other calls; inactive = above about -39%; note: % is set by controls: 0 for no effect and ±100 for the full control effect
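Compounds were evaluated in HFFs infected with an HCMV luciferase reporter virus (MOI 1 PFU/cell). Luciferase in lysates collected 72 h post infection served as the replication measure.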
SARS PLpro yeast = SARS-CoV PLP inhibition in yeast; S. cerevisiae expressing SARS-CoV PLpro, growth rescue; Potency, µM (top dose mostly 32.9 µM), without a hit: top-dose activity, positive = growth rescue, actives largely listed as activators; 330,000 compounds, 0.19% hits; AID 485353; calls by dose curve; note: potency is the fitted concentration of half-maximal effect; 0% is about no effect; nearly all actives have a fitted effect of over 55% in size
Pf growth 96h = inhibits malaria parasite growth, 96 h; P. falciparum luciferase reporter growth, 96 h; Potency, µM (titrated, usually from 28.7 µM), inactives show at the highest dose activity change, negative = inhibition, actives largely listed as inhibitors; 320,000 compounds, 6.9% hits; note: potency is the fitted concentration of half-maximal effect; % is set by controls: 0 for no effect and ±100 for the full control effect
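P. falciparum expressing integrated firefly luciferase, in erythrocytes at 2% hematocrit, 0.05% parasitemia, incubated with compounds 96 h at 37 C, 5% CO2. Growth inhibition read as loss of luminescence; two-generation exposure targets delayed-death apicoplast inhibitors.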
Sm TGR block = blocks Schistosoma mansoni thioredoxin glutathione reductase. 360,000 compounds, 3% hits. AID 485364. Potency, µM (doses to about 114 µM), for inactives: at the highest dose activity change, negative = inhibition, actives largely listed as inhibitors. purified TGR, DTNB reduction, TNB absorbance 405 nm. Q962Y6; note: potency is the fitted concentration of half-maximal effect; % is set by controls: 0 for no effect and ±100 for the full control effect; nearly all actives have a fitted effect of over 60% in size
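Kinetic colorimetric format: TGR-catalysed, NADPH-driven DTNB reduction monitored via TNB absorbance. Enzyme dispensed at 20 nM; compound exposure 15 min at room temperature before reaction start.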
Pf growth 48h = inhibits P. falciparum growth in the first generation, 48 h; 310,000 compounds, 5.9% hits; Potency, µM (doses to about 28.7 µM), without a hit: at the highest dose activity change, negative = inhibition, usual class: inhibitors; P. falciparum luciferase growth in erythrocytes, 48 h; note: potency is the fitted concentration of half-maximal effect; % is set by controls: 0 for no effect and ±100 for the full control effect
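In quantitative HTS format, infected erythrocytes bearing luciferase-reporter parasites were treated for a single generation at 37 C. Luminescence after adding detection reagent served as the growth measure.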
HCV inh = blocks hepatitis C virus | Huh7.5.1 HCVcc-Cre infection, luciferase reporter, 44 h | Potency, µM (doses to about 41.8 µM), inactives show at the highest dose activity change, negative = inhibition, actives largely listed as inhibitors | 340,000 compounds, 3.4% hits | AID 651820; note: potency is the fitted concentration of half-maximal effect; % is set by controls: 0 for no effect and ±100 for the full control effect
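HCVcc-Cre virus at an moi near 0.5 was added right after compound to cells cultured 4 h from seeding (1,000 cells/well). Luciferase activity was determined 44 h later, 15 min after substrate addition at RT.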
Active calls of the source: *. Most compounds without a hit are left out; they make up all but 15% or so of the library. Unless noted, calls come from the whole dose curve; as a rule, active = well fitted curve in the direction sought with a large enough effect; inconclusive = small, poorly fitted or top-dose-only effect, or another doubt; inactive = no such curve, though single readings can be large; an effect the other way counts as inactive or inconclusive.

How did COc1ccc(C=CC(=O)c2ccc([N+](=O)[O-])cc2)cc1 do in these assays?
HCMV inh: -23; HCV inh: -10%

What do the screens show for `COC(=O)/C=C1/S/C(=N/NC(=O)c2ccccc2OC)NC1=O`?
HCMV inh: 42; SARS PLpro yeast: inconclusive; Pf growth 96h: 12µM*; Sm TGR block: inconclusive; Pf growth 48h: inconclusive; HCV inh: 7%

What do the screens show for `CCn1c(=O)cc(SCC(=O)Nc2cccnc2)c2ccccc21`?
HCMV inh: 36; SARS PLpro yeast: 3%; Pf growth 96h: 12µM*; Sm TGR block: 6%; Pf growth 48h: 14%; HCV inh: inconclusive

Results for O=S(=O)(c1ccccc1)N(CC1CO1)c1cccc2ccccc12 (stereo not given) ?
HCMV inh: inconclusive; SARS PLpro yeast: 1%; Pf growth 96h: inconclusive; Sm TGR block: -31%; Pf growth 48h: 12µM*; HCV inh: -22%

How did Cn1c(N)c(C(=O)COC(=O)COc2ccc(Cl)cc2Cl)c(=O)n(C)c1=O do in these assays?
HCMV inh: 11; SARS PLpro yeast: 9%; HCV inh: 10%

How did COc1ccc(C(=O)N2CCn3c(C)ccc3C2C)cc1 (stereo not given) do in these assays?
HCMV inh: -36; SARS PLpro yeast: 0%; Pf growth 96h: -4%; Sm TGR block: 28µM*; Pf growth 48h: inconclusive; HCV inh: -6%

How did CCC(C)(C)C1CCc2nc3ccccc3c(C(=O)OC(C)C(=O)Nc3c(C)n(C)n(-c4ccccc4)c3=O)c2C1 (stereo not given) do in these assays?
HCMV inh: inconclusive; SARS PLpro yeast: -9%; Pf growth 96h: 10µM*; Sm TGR block: -2%; Pf growth 48h: inconclusive; HCV inh: inconclusive

Results for CCOc1cccc(C(=O)N(Cc2ccco2)C2CCS(=O)(=O)C2)c1 (stereo not given) ?
HCMV inh: 5; SARS PLpro yeast: -6%; Pf growth 96h: -10%; Sm TGR block: 35µM*; Pf growth 48h: -9%; HCV inh: 14%

Results for OCC(O)/C=N/Nc1nc(N2CCCCC2)nc(N2CCCCC2)n1 (stereo not given) ?
HCMV inh: inconclusive; SARS PLpro yeast: -2%; Pf growth 96h: 44%; Sm TGR block: 1%; Pf growth 48h: inconclusive; HCV inh: 23%

How did COc1ccc(C)cc1S(=O)(=O)N(CC(=O)Nc1cccc([N+](=O)[O-])c1)c1ccccc1 do in these assays?
HCMV inh: inconclusive; SARS PLpro yeast: 7%; Pf growth 96h: 12µM*; Sm TGR block: -2%; Pf growth 48h: inconclusive; HCV inh: 1%

Results for O=C(c1ccc(Cl)c(S(=O)(=O)N2CCCCC2)c1)N1CCN(c2ccccc2)CC1 ?
HCMV inh: -77*; SARS PLpro yeast: 0%; Pf growth 96h: 72%; Sm TGR block: -11%; Pf growth 48h: -22%; HCV inh: inconclusive

Results for COC(=O)C(C(=O)OC)C(C)C(C(=O)OC)C(=O)OC ?
HCMV inh: inconclusive; SARS PLpro yeast: 0%; Pf growth 96h: 47%; Sm TGR block: 0%; HCV inh: 13%

How did CCOC(=O)C(Cc1cc(N)c(Oc2ccc(OC)cc2)c(N)c1)NC(C)=O (stereo not given) do in these assays?
HCMV inh: 6; HCV inh: -1%

How did COc1ccc(NC(=O)CSc2n[nH]c(N)n2)c([N+](=O)[O-])c1 do in these assays?
HCMV inh: -16; SARS PLpro yeast: -7%; Pf growth 96h: 0%; Sm TGR block: 13%; Pf growth 48h: 45%; HCV inh: 14%

Results for COc1cc2c(cc1OC)C(c1ccccc1)N(C(=O)CSCC(=O)O)CC2 (stereo not given) ?
HCMV inh: -3; SARS PLpro yeast: 1%; Pf growth 96h: inconclusive; Sm TGR block: -31%; Pf growth 48h: -29%; HCV inh: 7%

What do the screens show for `CC1CCN(S(=O)(=O)c2cc(C(=O)N3CCN(c4ccccc4)CC3)ccc2Br)CC1`?
HCMV inh: -76*
